High-throughput results from PubChem BioAssay.
MEP2 TOR yeast = modulators of MEP2-GFP levels in yeast, primary screen, S. cerevisiae, multiplex flow cytometry, MLPCN library; S. cerevisiae MEP2-GFP strain, 3 h; 100% = DMSO control level; AID 2016, 2009; GFP response vs DMSO, % at 10 µM; 330,000 tested, 0.51% active;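 active means GFP response versus DMSO above a set limit, roughly screen mean plus 3 SD, cut at about 180% in these data; inconclusive means fewer than 70 cells counted for a yeast strain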;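 further: median GFP fluorescence of the barcode-gated MEP2-GFP cells per well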
CIT2-GFP yeast = modulators of CIT2-GFP expression in yeast, primary screen, S. cerevisiae, GFP fusion, multiplex flow cytometry, MLPCN library | AID 2029, 2009 | 320,000 tested, 0.065% active | S. cerevisiae CIT2-GFP strain, 3 h; 100 means same as DMSO wells | GFP response vs DMSO, % at 10 µM;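 active means GFP response relative to DMSO above a set limit, near the screen mean plus 3 SD, cut at about 150% in these data; inconclusive means Fewer than 70 cells measured for a yeast strain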;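 further: ratio of well median GFP fluorescence to mean of DMSO wells on the plate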
AGP1-GFP MLPCN = modulators of AGP1-GFP expression in yeast TOR pathway, primary screen, cell-based, multiplex flow cytometry, S. cerevisiae, MLPCN library; AID 2066, 2009; 3 h; GFP as percent of DMSO wells; 320,000 tested, 0.02% active; GFP response vs DMSO, % at 10 µM;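 active means GFP response relative to DMSO above a set limit, near screen average plus 3 SD, cut at about 150% in these data; inconclusive means fewer than 70 cells counted for the yeast strain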;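 further: median GFP channel fluorescence of the gated AGP1 strain per well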
LAP4-GFP MLPCN = modulators of LAP4-GFP expression in yeast, primary screen, S. cerevisiae, multiplex flow cytometry, MLPCN library; 3 h; median GFP as percent of DMSO wells; GFP response vs DMSO, % at 10 µM; 320,000 tested, 0.34% active; AID 2023, 2009;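 active means GFP response vs DMSO above a set limit, about the screen mean plus 3 SD, cut at about 150% in these data; inconclusive means under 70 cell events counted for the yeast strain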
RPL19A-GFP yeast = RPL19A-GFP expression modulators in yeast, primary screen, cell-based, S. cerevisiae, multiplex flow cytometry, MLPCN; S. cerevisiae RPL19A-GFP strain, 3 h; stronger effect = lower value; percent response vs DMSO, % at 10 µM; 330,000 tested, 0.3% active; AID 2025, 2009;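 active means percent response vs DMSO below 50%; inconclusive means fewer than 70 events counted for the yeast strain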;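 further: median channel GFP fluorescence of the barcoded RPL19A-GFP strain; ratio of sample median GFP to plate DMSO average so 100% = DMSO; lower means less RPL19A-GFP as with rapamycin TOR inhibition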
Starred values were filed as active, the others as inactive; i = inactive; ? = inconclusive; . = no result given; + = active, no number; [ ] = remark or other dose. The list is not random: actives were taken first. Their share in the collection is about 0.93%.

SMILES | MEP2 TOR yeast | CIT2-GFP yeast | AGP1-GFP MLPCN | LAP4-GFP MLPCN | RPL19A-GFP yeast
Cn1ccc(NC(=O)c2ccc(Cl)cc2)n1 | +[may fluoresce green] | +[may fluoresce green] | +[may fluoresce green] | +[may fluoresce green] | i
Cc1ccc(C(=O)N2CCCC(c3ccc(Cl)cc3)=N2)cc1 | 99.9 | 105.9 | 103.6 | 122.1 | 99.2
CC(C)CC(=O)N/C(N)=N/c1nc2ccccc2o1 | 87.3 | 103.1 | 105.8 | 114.7 | 94.1
CCC(=O)N1CCCc2cc(S(=O)(=O)NCc3cccs3)ccc21 | ? | . | ? | ? | 20.6*[may fluoresce violet]
Cc1cc(C)nc(/N=C(\N)N2CCCCCC2)n1 | 175.9* | 106.4 | 100.0 | 116.7 | 102.6
CCOC(=O)CC1COCCN1Cc1cn(C)nc1-c1ccccc1F (stereo not given) | 199.2*[may fluoresce violet] | ? | ? | 63.0 | 17.4*[may fluoresce violet]
N=c1c(C(=O)NCCc2ccccc2)cc2c(=O)n3ccccc3nc2n1CCCN1CCOCC1 | 443.7*[may fluoresce violet] | ? | ? | 89.7 | 44.7*[may fluoresce violet]
O=S(=O)(Nc1nccs1)c1ccc(F)cc1 | 90.0 | 89.7 | 98.5 | 104.5 | 98.2
CCCc1cc(=O)oc2c(CN3CCCC3)c(O)c(Cl)cc12 | 108.7 | 99.9 | 77.7 | 94.5 | 91.8
Cc1noc(C)c1S(=O)(=O)Nc1cccc(CO)c1 | 95.6 | 152.1*[may fluoresce green] | 113.0 | 111.3 | 91.6
CC1=CC(c2ccccc2)n2nc(N3C(=O)C4CC=CCC4C3=O)nc2N1 (stereo not given) | 448.2*[may fluoresce violet] | ? | . | 100.8 | 44.3*[may fluoresce violet]
c1ccc(N2CCN(Cc3ccnc4ccccc34)CC2)cc1 | 99.8 | 107.7 | . | 98.2 | 102.5
Cc1ccc(F)cc1NC(=O)N1CCNC(=O)C1CC(=O)Nc1cc(Cl)ccc1Cl (stereo not given) | 103.1 | 153.8*[may fluoresce green] | 114.9 | 117.5 | 90.8
O=C(O)CCC1c2cc3c4cc2OC2Oc5cc6c(cc51)C(CCC(=O)O)c1cc5c7cc1OC(O6)c1cc6cc(c1)Oc1cc(cc(C(=O)O)c1)Oc1cc8cc(c1)C(Oc1cc(c(cc1C5CCC(=O)O)C3CCC(=O)O)OC(O4)c1cc(cc(c1)Oc1cc(cc(C(=O)O)c1)O8)Oc1cc(cc(C(=O)O)c1)Oc1cc(cc2c1)Oc1cc(cc(C(=O)O)c1)O6)O7 (stereo not given) | 85.2 | 80.1 | 79.3 | 104.5 | 93.2
Cc1cc([N+](=O)[O-])ccc1NC(=O)c1cccc(NC(=O)C(C)C)c1 | 191.1*[may fluoresce violet] | ? | ? | 70.4 | 74.6
O=C(Cc1cccc(NC(=O)C2CCN(C(=O)C3CCCCC3)CC2)c1)Nc1cccc(C(=O)N2CCCC2)c1 | 89.3 | 97.0 | 95.4 | 102.1 | 94.1
O=C(COC(=O)c1ccccc1SCC(=O)N1CCCC1)Nc1ccccc1C(F)(F)F | 108.2 | 100.8 | 97.0 | 101.7 | 95.8
COc1ccc(-c2cc(C(=O)Nc3cccnc3Cl)no2)cc1OC | ? | ? | ? | 64.7 | 24.2*[may fluoresce violet]
CCOC(=O)Cc1n[nH]c(=O)c2ccccc12 | 93.4 | 100.7 | 103.6 | 97.1 | 96.0
Cc1ccc(C)c(N2CCN(c3ccc4cc(S(=O)(=O)N5CCCCC5)ccc4n3)CC2)c1 | 96.8 | 95.6 | 94.1 | 90.2 | 96.1
CC1CCCN(C(=O)Cn2nnc(-c3ccccc3F)n2)C1 (stereo not given) | 99.1 | 103.1 | 130.8 | 95.0 | 101.3
CC1C(=O)N(Cc2cccc(F)c2)c2ccccc2N1C(=O)c1ccccc1 (stereo not given) | 263.0*[may fluoresce violet] | ? | ? | 96.7 | 62.7
CC(=O)CSc1nnc(Cc2ccc3c(c2)OCO3)o1 | 103.9 | 99.9 | 103.4 | 93.4 | 99.2
O=C(CN1CCN(Cc2ccccc2)CC1)Nc1cccc(Cl)c1 | 104.9 | 95.0 | 97.3 | 97.0 | 97.1
CCOc1ccc(CNS(=O)(=O)c2ccc3c(c2)CC(=O)N3C)cc1 | 169.9 | ? | ? | 72.5 | 17.5*[may fluoresce violet]
SMILES | MEP2 TOR yeast | CIT2-GFP yeast | AGP1-GFP MLPCN | LAP4-GFP MLPCN | RPL19A-GFP yeast
O=C(c1cc2nc(-c3ccc(F)cc3)cc(C(F)(F)F)n2n1)N1CCOCC1 | 235.7*[may fluoresce violet] | ? | ? | 81.4 | 59.9
CCN1CCCC1CNCc1cc(OC)c(OC)c(OC)c1 (stereo not given) | 106.1 | 107.8 | 106.3 | 108.9 | 101.8
O=C(NCC(Cl)c1ccc2ccccc2c1)c1c(F)cccc1F (stereo not given) | 103.0 | 97.4 | 98.8 | 96.4 | 100.3
C[C@H](NC(=O)c1ccco1)C(=O)N1CCCC1 | 91.6 | 88.5 | 85.4 | 80.5 | 93.1
CC1(C)CC(=O)C([N+](=O)[O-])=C(NCCCC(=O)O)C1 | 709.0*[may fluoresce violet] | ? | ? | 86.3 | 26.2*[may fluoresce violet]
CCn1cc(S(=O)(=O)CC(=O)Nc2ccc3c(c2)OCCO3)c2ccccc21 | 226.0*[may fluoresce violet] | ? | ? | 83.8 | 23.3*[may fluoresce violet]
